In the supplement of paper PMC6555819:

Tests used:
Experiment in all cases: PBM binding z-score (relative to random genomic background probes); higher = stronger binding; sequences stand for … in GC…GCGATTGACAGCGTAGAATGAAGG
[1] = tested on: FXR:RXRa (NR concentration 270 nM, RXRa partner concentration 90 nM)
Summary of the method: (§1)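 Binding z-scores take random background probes as their reference. They come from custom Agilent 4×180K protein-binding microarrays incubated 1 h with ligand-free nuclear receptor dimers, with antibodies against each partner (one per run) detecting binding. Scanned fluorescence was regression-normalized.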

[2] = tested on: LXRa:RXRa (NR concentration 270 nM, RXRa partner concentration 90 nM)
Summary of the method: as §1

[3] = tested on: LXRa homodimer (NR concentration 270 nM)
Summary of the method: as §1

[4] = tested on: LXRb:RXRa (NR concentration 270 nM, RXRa partner concentration 90 nM)
Summary of the method: as §1

[5] = tested on: LXRb homodimer (NR concentration 270 nM)
Summary of the method: as §1

[6] = tested on: PPARa:RXRa (NR concentration 270 nM, RXRa partner concentration 90 nM)
Summary of the method: as §1

[7] = tested on: PPARg:RXRa (NR concentration 180 nM, RXRa partner concentration 90 nM)
Summary of the method: as §1

[8] = tested on: PPARg:RXRa 270nM:90nM, anti-RXR (NR concentration 270 nM, RXRa partner concentration 90 nM)
Summary of the method: as §1

[9] = tested on: PPARg:RXRa 30nM:10nM, anti-RXR (NR concentration 30 nM, RXRa partner concentration 10 nM)
Summary of the method: as §1

[10] = tested on: PPARg:RXRa 90nM:30nM, anti-RXR (NR concentration 90 nM, RXRa partner concentration 30 nM)
Summary of the method: as §1

[11] = tested on: PPARg:RXRa DBDmut IVT, anti-RXR (DBD mutation: RXRa K156A/R161A, NR concentration 270 nM, RXRa partner concentration 90 nM)
Summary of the method: as §1

[12] = tested on: PPARg:RXRa IVT, anti-PPARg (NR concentration 270 nM, RXRa partner concentration 90 nM)
Summary of the method: as §1

[13] = tested on: PPARg DBDmut:RXRa IVT, anti-PPARg (DBD mutation: PPARg1 K132A/R137A, NR concentration 270 nM, RXRa partner concentration 90 nM)
Summary of the method: as §1

[14] = tested on: PPARg DBDmut IVT, anti-PPARg (DBD mutation: PPARg1 K132A/R137A, NR concentration 270 nM)
Summary of the method: as §1

[15] = tested on: PPARg homodimer (NR concentration 180 nM)
Summary of the method: as §1

[16] = tested on: PXR:RXRa (NR concentration 270 nM, RXRa partner concentration 90 nM)
Summary of the method: as §1

[17] = tested on: PXR homodimer (NR concentration 270 nM)
Summary of the method: as §1

[18] = tested on: RARa:RXR (NR concentration 270 nM, RXRa partner concentration 90 nM)
Summary of the method: as §1

[19] = tested on: RARa homodimer (NR concentration 270 nM)
Summary of the method: as §1

[20] = tested on: RARb:RXRa (NR concentration 270 nM, RXRa partner concentration 90 nM)
Summary of the method: as §1

Row | Sequence | PBM binding z-score [1] | PBM binding z-score [2] | PBM binding z-score [3] | PBM binding z-score [4] | PBM binding z-score [5] | PBM binding z-score [6] | PBM binding z-score [7] | PBM binding z-score [8] | PBM binding z-score [9] | PBM binding z-score [10] | PBM binding z-score [11] | PBM binding z-score [12] | PBM binding z-score [13] | PBM binding z-score [14] | PBM binding z-score [15] | PBM binding z-score [16] | PBM binding z-score [17] | PBM binding z-score [18] | PBM binding z-score [19] | PBM binding z-score [20]
1 | CAAACTGGGTCACAGAGGTCAAAGTCCGTGCGTA | 6.46 | 6.47 | 6.04 | 5.99 | 1.68 | 6.5 | 9.86 | 7.93 | 6.54 | 8.19 | 7.82 | 8.76 | 4.79 | 4.1 | 3.96 | 6.74 | 9 | 7.06 | 0.622 | 5.21
2 | GCTGCCAGGTCAACTGATGGTCAGCTAAAGCTCG | 4.84 | 3.82 | 0.113 | 2.73 | 0.00556 | 4.4 | 2.42 | 3.09 | 0.281 | 1.61 | 2.71 | 2.73 | 0.45 | -0.276 | 4.33 | 2.76 | -0.337 | 4.22 | -0.0772 | 4.46
3 | ATACGTAGGTTAAGGGTCATTCAGGTTGGTTCGC | 5.1 | 4.98 | 2.92 | 4.46 | 1.03 | 5.41 | 7.56 | 7.6 | 6.33 | 8.26 | 1.41 | 3.8 | 0.783 | 0.775 | 3.98 | 5.7 | 2.65 | 6.55 | 2.24 | 3.7
4 | GCAGACCGGTGAAACGCAGGTAACTCAGGGTGGC | -0.668 | -0.615 | -0.629 | -0.971 | -1.86 | -1.17 | -0.0428 | -1.18 | -1.16 | -1.16 | -0.72 | -0.532 | -1.77 | -1.81 | -1.43 | -0.781 | -1.17 | -0.497 | -1.38 | -0.191
5 | ACTATTAGTTGAGACGAGGGCAACTGATAGGTTG | 0.629 | -0.0348 | 0.074 | -0.0916 | -0.0432 | 0.621 | 0.7 | 0.45 | 0.365 | 0.668 | 0.393 | 0.643 | 1.37 | 1.23 | 0.253 | 1.22 | 0.231 | 0.44 | 0.299 | 1.16
6 | CAAACTACGTCAAGGTCAAAGTCGGTTTGTGCCA | 4.66 | 4.23 | 2.86 | 3.54 | 1.01 | 4.35 | 1.43 | 2.55 | 0.626 | 1.7 | 0.822 | 1.93 | 0.681 | 0.932 | 2.33 | 4.63 | 2.94 | 4.28 | 0.409 | 4.04
7 | ATCGAAAGGTTGAAGGTGAGTATACCCACCCGAA | 0.788 | 1.06 | -0.269 | 0.741 | 0.0854 | 2.36 | 1.68 | 1.92 | 0.761 | 1.52 | -0.526 | 0.764 | 0.619 | 0.928 | 0.699 | 1.06 | -0.0881 | 1.79 | 0.177 | 1.66
8 | GGAACGAGGGCATTCGAATTGATAGCATGGCGAT | 0.807 | 0.373 | -0.335 | 0.239 | -0.211 | 1.31 | 1.15 | 1.14 | 0.413 | 0.651 | 3.02 | 2.16 | -0.249 | -0.176 | -0.045 | 0.719 | 0.241 | 0.841 | -0.483 | 1.9
9 | AATACAGGGTCATCGTAGGCCAAAGTACGCACAG | 7.45 | 6.92 | 3.34 | 5.36 | 1.6 | 6.04 | 6.83 | 5.96 | 2.67 | 4.78 | 2.81 | 4.06 | 3.81 | 2.62 | 3.47 | 5.59 | 1.03 | 5.27 | 1.3 | 4.29
